The source of these data is publication PMC5540273 (PLoS ONE, 2017).

Some test systems named below: MTOR; MUSK; MYLK2; MYLK4; MYLK; MYO3A; MYO3B; NDR2; NEK10; NEK11; NEK1; NEK2; NEK3; NEK4; NEK5; NEK6; NEK7; NEK9.
Common to all, as to conditions: concentration: 1 μM, replicates: in singlicate; n = 1
A further assay has as its system T1, NDR1.
T1 construct: gene STK38

Another assay concerns T2, NIK.
T2 construct: gene MAP3K14
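Note: KINOMEscan kinase panel screen.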

As to `Cc1ccccc1CC(=O)N1CCc2cc(-c3cn(C)c4ncnc(N)c34)ccc21` [GSK2603346], the “%Inh” value with MTOR was 30%; in the assay on MUSK, 5%; with MYLK2, 85%; with MYLK4, 0%; in the assay on MYLK, 9%; with MYO3A it was 100%. For the same compound, the “%Inh” value in the assay with MYO3B is given as 0%; in the assay with NDR1 it was 0%; with NDR2, 0%; in the assay with NEK10 it was 0%; in the assay on NEK11 it was 58%; in the assay with NEK1, 89%. In addition, the “%Inh” value with NEK2 came to 97%; with NEK3, 0%; with NEK4 it was 29%; with NEK5 it was 34%; in the assay on NEK6 it was 0%; with NEK7, 0%. Further, the “%Inh” value in the assay on NEK9 is listed as 0%; in the assay with NIK it was 21%.
Turning to `Cc1ccc(O)cc1Nc1ccnc2ccc(C(C)(C)C)cc12` [GW856805], the “%Inh” value in the assay with MTOR was 0%; in the assay with MUSK it was 27%; in the assay with MYLK2 it was 5%; in the assay with MYLK4 it was 13%; with MYLK, 25%; in the assay with MYO3A it was 13%. For the same compound, the “%Inh” value in the assay with MYO3B was 6%; in the assay on NDR1, 18%; with NDR2, 23%; in the assay with NEK10, 27%; with NEK11, 23%; with NEK1 it was 21%. The “%Inh” value in the assay on NEK2 worked out at 9%; in the assay with NEK3, 39%; in the assay with NEK4, 1%; in the assay with NEK5, 17%; with NEK6, 20%; in the assay on NEK7, 25%. Besides, the “%Inh” value is given as 10% in the assay with NEK9 and 31% in the assay with NIK.
As for `O=C(Nc1n[nH]c2nc(-c3ccccc3)ccc12)C1CC1` [SB-708999], the “%Inh” value in the assay on MTOR came to 0%; with MUSK, 13%; in the assay on MYLK2, 86%; in the assay on MYLK4, 11%; in the assay with MYLK, 30%; with MYO3A it was 25%. For the same compound, the “%Inh” value in the assay on MYO3B turned out to be 0%; in the assay with NDR1, 0%; in the assay on NDR2, 13%; with NEK10, 0%; in the assay on NEK11, 36%; in the assay with NEK1, 0%. For the same compound, the “%Inh” value is recorded as 0% in the assay on NEK2; 2% in the assay with NEK3; 5% with NEK4; 49% with NEK5; 24% in the assay on NEK6; 0% in the assay with NEK7. The entries for the “%Inh” value in the assay with NEK9 and in the assay on NIK were 7% and 18%, respectively.
Take `COC(=O)Nc1nc2cc(Oc3ccc(NC(=O)Nc4cccc(SC)c4)cc3)ccc2[nH]1.Cl` [GW697999]: the “%Inh” value with MTOR turned out to be 28%; in the assay with MUSK it was 98.9%; in the assay with MYLK2, 2%; in the assay with MYLK4, 0%; in the assay with MYLK, 11%; in the assay with MYO3A, 25%. The “%Inh” value in the assay on MYO3B amounted to 0%; with NDR1 it was 11%; with NDR2 it was 0%; in the assay with NEK10 it was 7%; with NEK11, 22%; in the assay on NEK1 it was 0%. The “%Inh” value with NEK2 is on record as 0%; in the assay on NEK3, 4%; in the assay with NEK4 it was 4%; in the assay on NEK5, 11%; in the assay on NEK6, 0%; in the assay on NEK7 it was 0%. Further, the entries for the “%Inh” value with NEK9 and in the assay on NIK were 3% and 0%, respectively.
Regarding `Cc1ccc(O)cc1Nc1ccnc2cc(-c3ccc(CN4CCCCC4)o3)ccc12` [GW557777], the “%Inh” value amounted to 0% with MTOR; 3% with MUSK; 0% in the assay with MYLK2; 2% in the assay with MYLK4; 9% with MYLK; 4% in the assay with MYO3A. Besides, the “%Inh” value came out at 0% with MYO3B; 0% with NDR1; 4% in the assay on NDR2; 0% with NEK10; 0% in the assay on NEK11; 0% in the assay on NEK1. Moreover, the “%Inh” value with NEK2 was 11%; in the assay on NEK3, 3%; in the assay with NEK4, 0%; in the assay with NEK5, 0%; with NEK6 it was 0%; in the assay with NEK7, 9%. For the same compound, the “%Inh” value in the assay on NEK9 and in the assay on NIK was 0% in each case.
For the compound `COc1cc(Nc2nccc(N3CCC(NS(=O)(=O)c4ccc(NC(C)=O)cc4)CC3)n2)cc(OC)c1OC` [GSK1379825], the “%Inh” value in the assay with MTOR is recorded as 16%; in the assay on MUSK it was 14%; with MYLK2, 61%; with MYLK4, 0%; in the assay on MYLK, 1%; in the assay on MYO3A, 0%. In addition, the “%Inh” value in the assay with MYO3B was found to be 0%; with NDR1, 0%; in the assay with NDR2, 0%; with NEK10, 17%; in the assay with NEK11, 0%; in the assay with NEK1, 83%. For the same compound, the “%Inh” value was found to be 1% in the assay on NEK2; 89% in the assay with NEK3; 3% in the assay with NEK4; 100% with NEK5; 62% with NEK6; 86% with NEK7. The “%Inh” value stood at 45% in the assay with NEK9 and 26% in the assay on NIK.
For `CCn1c(-c2nonc2N)nc2c(-c3ccccc3)ncc(OCCCN)c21.O=C(O)C(F)(F)F.O=C(O)C(F)(F)F` [GSK260205], the “%Inh” value stood at 20% in the assay on MTOR; 0% in the assay on MUSK; 0% in the assay on MYLK2; 0% in the assay with MYLK4; 33% in the assay with MYLK; 27% with MYO3A. Moreover, the “%Inh” value with MYO3B worked out at 0%; in the assay on NDR1, 23%; in the assay with NDR2 it was 0%; in the assay on NEK10, 9%; with NEK11, 1%; with NEK1 it was 0%. Besides, the “%Inh” value with NEK2 is reported as 1%; in the assay on NEK3 it was 7%; in the assay on NEK4, 21%; in the assay on NEK5 it was 1%; in the assay with NEK6 it was 0%; in the assay on NEK7 it was 0%. In addition, the “%Inh” value was determined as 0% with NEK9 and 30% with NIK.
For the compound `CN1CCN(Cc2ccc(NC(=O)Nc3ccc(N(C)c4ccnc(Nc5ccc(CS(C)(=O)=O)cc5)n4)cc3)cc2)CC1.Cl` [GW827654], the “%Inh” value in the assay with MTOR was 0%; in the assay with MUSK, 98.8%; in the assay with MYLK2 it was 61%; in the assay on MYLK4 it was 18%; with MYLK, 45%; in the assay on MYO3A, 99.1%. Besides, the “%Inh” value with MYO3B is 0%; in the assay with NDR1, 0%; with NDR2 it was 0%; with NEK10 it was 28%; with NEK11, 19%; in the assay with NEK1 it was 45%. Moreover, the “%Inh” value in the assay with NEK2 came out at 0%; in the assay on NEK3 it was 16%; in the assay on NEK4 it was 24%; in the assay with NEK5, 98.3%; with NEK6, 3%; in the assay on NEK7, 30%. Further, the “%Inh” value is 49% with NEK9 and 0% in the assay with NIK.
As for `Cc1ccc(C)c(NC(=O)Nc2ccc(C)c(-c3ccc(C(=O)Nc4ccncc4)cc3)c2)c1` [GSK1398473], the “%Inh” value in the assay with MTOR was 17%; with MUSK, 0%; in the assay with MYLK2 it was 0%; in the assay with MYLK4 it was 0%; in the assay with MYLK it was 0%; with MYO3A it was 0%. Also, the “%Inh” value in the assay with MYO3B was 0%; in the assay on NDR1, 29%; in the assay on NDR2, 0%; in the assay with NEK10, 18%; in the assay on NEK11, 0%; in the assay on NEK1, 0%. The “%Inh” value in the assay with NEK2 was 1%; in the assay with NEK3, 5%; in the assay with NEK4 it was 0%; in the assay with NEK5, 8%; with NEK6 it was 1%; in the assay with NEK7, 0%. Moreover, the “%Inh” value in the assay on NEK9 is 7%; in the assay with NIK, 4%.
For the compound `COc1cccc(-c2nc(-c3ccccc3)[nH]c2-c2ccncc2)c1` [SB-610250], the “%Inh” value in the assay with MTOR is reported as 13%; with MUSK, 0%; in the assay on MYLK2 it was 8%; with MYLK4, 0%; in the assay on MYLK, 0%; in the assay on MYO3A, 18%. For the same compound, the “%Inh” value in the assay with MYO3B was found to be 0%; in the assay on NDR1, 9%; in the assay on NDR2, 0%; with NEK10, 20%; in the assay with NEK11 it was 26%; in the assay on NEK1, 100%. Further, the “%Inh” value with NEK2 was 0%; in the assay with NEK3 it was 11%; in the assay with NEK4 it was 16%; in the assay with NEK5 it was 1%; in the assay with NEK6 it was 4%; in the assay with NEK7, 0%. Moreover, the “%Inh” value in the assay on NEK9 is on record as 4%; in the assay with NIK, 0%.
